Source: PubChem BioAssay (The Scripps Research Institute Molecular Screening Center)
In the library only some 2.8% were active in any assay of this set; here they are far more common.
bovine MsrA act: bovine MsrA enzyme activators, primary screen, biochemical, absorbance, HTS | purified bovine MsrA, absorbance read-out | activation, % at 10.6 µM | hit rate 0.3% among 360,000; in the data active means activation above about 7.5%
proKLK7 act: proKLK7 zymogen activators, primary screen, biochemical, fluorescence intensity. Kallikrein-7 (Homo sapiens), P49862. purified proKLK7, EDANS-DABCYL substrate fluorescence; 100% is mature enzyme control, 0% vehicle. activation, % at 7 µM. hit rate 0.9% among 370,000. AID 652039, 2013;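 active means activation above the mean of all tested compounds plus 3 SD, computed per campaign excluding outliers beyond control limits, cut at about 13% in these data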
Target sequence (P49862 whole entry, looked up): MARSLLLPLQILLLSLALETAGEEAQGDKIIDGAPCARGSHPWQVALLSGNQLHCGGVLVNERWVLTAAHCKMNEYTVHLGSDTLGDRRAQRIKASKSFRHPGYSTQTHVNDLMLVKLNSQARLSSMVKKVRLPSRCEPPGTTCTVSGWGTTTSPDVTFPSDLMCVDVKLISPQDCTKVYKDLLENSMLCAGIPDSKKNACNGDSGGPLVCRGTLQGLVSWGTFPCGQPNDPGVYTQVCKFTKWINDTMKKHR
SMARCA2 activ: SMARCA2 (BRM) function activators, primary screen, cell-based, luminescence, high throughput; hit rate 1% among 370,000; MG213 cells, MMTV-luciferase reporter, dexamethasone, overnight; activation, % at 9.1 µM; AID 652017, 2013; in the data active means activation above about 7.8%
MsrA inhibitor: bovine MsrA enzyme inhibitors, primary screen, biochemical, absorbance, HTS | inhibition, % at 15.5 µM | purified bovine MsrA, absorbance read-out | AID 651718, 2012 | hit rate 0.75% among 360,000; in the data active means inhibition above about 4.5%
SMARCA2 conf: SMARCA2 (BRM) function activators, confirmation, cell-based, luminescence, triplicate | shares compounds with SMARCA2 activ | MG213 cells, MMTV-luciferase with dexamethasone, overnight; MG213 cells expressing E1A, Rb sequestered; DMSO wells 0%, reference activator 100% | activation, % at 9.1 µM | hit rate 30% among 3,500 | AID 652260, 2013;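 active means activation above its plate's cutoff, the mean activation of tested wells plus 3 SD, cut at about 7.9% in these data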
GAL4-VP16 Luc: GAL4-VP16 luciferase reporter activation, counter-screen for SMARCA2 (BRM) activator project, cell-based, pG5luc, luminescence, high throughput. activation, % at 9.1 µM. HEK293 GAL4-VP16 pG5luc reporter; scaled: DMSO wells 0%, SAHA wells 100%. shares compounds with SMARCA2 activ. hit rate 41% among 3,500. AID 686939, 2013;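 active means activation above the solvent-only control well mean plus 3 SD, averaged across control plates, cut at about 5.2% in these data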
Of the large screens only hits and unclear results are named; the others gave an inactive call (follow-up assays come after a bar, where shown).

C[C@H](CO)N1C[C@H](C)[C@H](CN(C)C(=O)Nc2ccc(F)cc2)Oc2ncc(Br)cc2C1=O	none (no result: bovine MsrA act)
O=C(Nc1ccc(F)cc1)C(c1cc2ccccc2o1)N1CCN(c2cccc(C(F)(F)F)n2)CC1 (configuration not stated)	none (no result: bovine MsrA act)
CNC[C@H](O)c1ccc(O)c(O)c1	none
CC(=O)CC[C@H]1CC[C@]2(CCCN(C(=O)c3ccc4ccccc4n3)C2)O1	none (no result: bovine MsrA act, MsrA inhibitor)
COc1ccc(/C=C2\Oc3ccccc3C2=O)cc1	none
Cc1nc2c(ccc3nc(NC(=O)Cc4ccccc4)sc32)s1	SMARCA2 activ 10 | SMARCA2 conf inactive | GAL4-VP16 Luc inactive
O=c1[nH][nH]c2c1[C@H](c1ccc(F)cc1)O[C@H](CCc1ccccc1)C2	none
C(=C\c1nc(-c2ccncc2)no1)/c1ccccc1	SMARCA2 activ 8.1 | SMARCA2 conf 8.1 | GAL4-VP16 Luc 5.3
FC(F)(F)c1cc(Cc2nc3ccccc3n2C(CCc2ccccc2)c2nc3ccccc3[nH]2)cc(C(F)(F)F)c1 (configuration not stated)	none (no result: bovine MsrA act)
CC1(c2ccc3ccccc3c2)NC(=O)N(CC(=O)NCc2cccs2)C1=O (configuration not stated)	SMARCA2 activ 9.6 | SMARCA2 conf inactive | GAL4-VP16 Luc inactive
COc1ccccc1-c1cc(NC=O)c2ncc(-c3cccc(C(F)(F)F)c3)n2c1	none
Cc1ccc(-c2nnc(-c3cc(C)on3)o2)cc1	SMARCA2 activ 9.0 | SMARCA2 conf inactive | GAL4-VP16 Luc 9.2
CN(C)[C@H]1CCN(c2cccc3c2S(=O)(=O)N(C2CC2)CCCO3)C1	none (no result: bovine MsrA act, MsrA inhibitor)
NS(=O)(=O)c1ccc(N=Nc2c(O)ccc3ccccc23)cc1	SMARCA2 activ 8.8 | SMARCA2 conf inactive | GAL4-VP16 Luc inactive
CC(C)NC(=O)C1(C)CSCC(=O)N1C1CCN(Cc2ccccc2)CC1 (configuration not stated)	none (no result: bovine MsrA act)
CN(C)c1ccc(/C=N\NC(=O)c2csnn2)cc1	SMARCA2 activ 8.4, MsrA inhibitor 7.3 | SMARCA2 conf 15 | GAL4-VP16 Luc 10
Cc1c(NC(=O)C(C)OC(=O)c2cccnc2)c(=O)n(-c2ccccc2)n1C (configuration not stated)	SMARCA2 activ 8.3 | SMARCA2 conf inactive | GAL4-VP16 Luc inactive
COc1ccc(-n2nc3c(N4CCC(C(=O)NCc5cccc(C)c5)CC4)nnc(C)c3c2C)cc1	SMARCA2 activ 14 | SMARCA2 conf 17 | GAL4-VP16 Luc inactive
O=C(CNC(=O)c1ccccc1F)c1ccccc1	SMARCA2 activ 10 | SMARCA2 conf inactive | GAL4-VP16 Luc 9.6
CCN(CC)C(=O)CC[C@H]1CC[C@]2(CCCN(Cc3ccccn3)C2)O1	none (no result: bovine MsrA act, MsrA inhibitor)
CCOC(=O)NC(=O)/C(C#N)=C\Nc1ccc(Cl)cc1Cl	SMARCA2 activ 9.0 | SMARCA2 conf inactive | GAL4-VP16 Luc 7.9
Nc1[nH]c2ccccc2c1C(=O)NC1CC1	none (no result: bovine MsrA act, MsrA inhibitor)
O=C(CSc1oc(-c2ccc(F)cc2)nc1S(=O)(=O)c1ccccc1)NCC1CCCO1 (configuration not stated)	SMARCA2 activ 8.2 | SMARCA2 conf inactive | GAL4-VP16 Luc inactive
CCCCCCC12Cc3cc(OC)c(OC)cc3C(O1)c1c(cc(C)oc1=O)O2 (configuration not stated)	none (no result: bovine MsrA act)
c1ccc(CN2CCC(Nc3nc(-c4cccnc4)nc4ccccc34)CC2)cc1	SMARCA2 activ 8.5 | SMARCA2 conf 19 | GAL4-VP16 Luc inactive
O=C1c2c(-c3ccc(Br)cc3)noc2CCN1Cc1cn(-c2ccc(Cl)cc2)nn1	none (no result: bovine MsrA act)
O=C(c1ccco1)N1CCN(Cc2cccc3ccccc23)CC1	none
CC(C)NC(=O)N[C@H]1C[C@@H]2O[C@@H](CO)CC[C@@H]2O[C@@H]1CCc1ccc(-c2ccc(F)cc2)cc1	none (no result: bovine MsrA act, MsrA inhibitor)
CN(C)CCCNc1nc2sc3c(c2c(=O)n1CCc1ccccc1)CCCCC3	SMARCA2 activ 10.1 | SMARCA2 conf inactive | GAL4-VP16 Luc inactive
COc1ccc(C2Nc3ccccc3C(=O)N2c2ccc(C)cc2)cc1Cn1nc(C)c([N+](=O)[O-])c1C (configuration not stated)	none
NSc1nc(N)c2nc(-c3ccccc3)c(-c3ccccc3)nc2n1	none
COc1c(F)c(F)c(C(=O)Nc2ccccc2N2CCN(C(=O)C(C)C)CC2)c(F)c1F	SMARCA2 activ 8.0 | SMARCA2 conf inactive | GAL4-VP16 Luc inactive
COc1ccc2c(C)cc(=O)oc2c1C	none
O=C(Nc1ccc(F)cc1)OCc1cn(Cc2ccc(F)c(F)c2)nn1	none (no result: bovine MsrA act, MsrA inhibitor)
Cc1sc(NC(=O)c2ccc(Cl)s2)c(C(N)=O)c1C	none
COC(=O)c1ccc(NCc2cc(O)ccc2O)cc1O	SMARCA2 activ 8.5 | SMARCA2 conf inactive | GAL4-VP16 Luc inactive
COc1ccccc1NC(=O)c1csc2c1CCCC2	none
COc1cc(CN(C(=S)NCC(=O)NC2CC2)C2CCCC2)cc(OC)c1OC	SMARCA2 activ 9.6 | SMARCA2 conf inactive | GAL4-VP16 Luc inactive
CCOC(=O)Cn1cncc1-c1ccc([N+](=O)[O-])cc1	SMARCA2 activ 12.7 | SMARCA2 conf inactive | GAL4-VP16 Luc inactive
N/C(=N\OC(=O)c1cccs1)c1ccccc1	SMARCA2 activ 18 | SMARCA2 conf 12 | GAL4-VP16 Luc 6.8
O=C(/C=C/c1c(Cl)cccc1Cl)NCCc1ccccc1	bovine MsrA act 8.0, SMARCA2 activ 11 | SMARCA2 conf inactive | GAL4-VP16 Luc inactive
Cc1ccc(NC(=O)CSc2nnc(-c3cnccn3)n2Cc2ccco2)cc1	SMARCA2 activ 23 | SMARCA2 conf inactive | GAL4-VP16 Luc inactive
Cc1ccc(-c2nnc(-c3cccs3)o2)cc1	SMARCA2 activ 10.0 | SMARCA2 conf 8.2 | GAL4-VP16 Luc 9.2
C=C(c1ccc(OC)cc1)c1ccc(OC)cc1	SMARCA2 activ 9.3 | SMARCA2 conf inactive | GAL4-VP16 Luc inactive
CCCCCn1c(=NC(C)=O)c(C#N)cc2c(=O)n3ccccc3nc21	none
O=C(NCCCn1ccnc1)c1sc2cc([N+](=O)[O-])ccc2c1Cl	none
COc1ccc(C(=O)NCC(=O)N2CCN(c3ncccn3)CC2)cc1OC	SMARCA2 activ 8.0 | SMARCA2 conf inactive | GAL4-VP16 Luc inactive
O=C(c1cc2cc(Cl)ccc2oc1=O)N1CCOCC1	none
Nc1ccc(/C=C/C(=O)c2cccs2)cc1	SMARCA2 activ 12 | SMARCA2 conf 9.1 | GAL4-VP16 Luc 6.8
O=[N+]([O-])c1ccc(N/N=C/C=C/c2ccco2)cc1	SMARCA2 activ 8.2 | SMARCA2 conf inactive | GAL4-VP16 Luc 6.5
COc1cccc(NC(=O)c2ccc3nsnc3c2)c1	SMARCA2 activ 8.1 | SMARCA2 conf inactive | GAL4-VP16 Luc 10.3
CCCCCCC12Cc3cc(OC)c(OC)cc3C(O1)C1=C(O2)C(C)(C)CCC1=O (configuration not stated)	none (no result: bovine MsrA act)
c1ccc(CSCc2cn3ccccc3n2)cc1	SMARCA2 activ 8.8 | SMARCA2 conf inactive | GAL4-VP16 Luc 7.5
CSCc1ccc(C(=O)OCC(=O)NC2CCCC2)o1	none
